Screening results: PubChem, The Scripps Research Institute Molecular Screening Center
TTR transcr act: activators of transthyretin transcription. SH-SY5Y TTR promoter Gaussia luciferase, luminescence; 100% = recombinant luciferase protein wells. activation, % at 16.7 µM. 92,000 tested, 1.3% active;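 active means activation above the mean of all tested compounds plus 3 SD, cut at about 9.5% in these data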;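 further: cells exposed to compounds for one day before reading; 0% = median of all test compound wells on the plate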
HuH7 TTR inh: HuH7 TTR transcription inhibition, counter-screen; shares compounds with TTR transcr act; HuH7 TTR promoter-Gaussia luciferase reporter, luminescence; inhibition, % at 16.7 µM; 1,100 tested, 4% active; AID 1117279;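 active means average inhibition above the solvent-only control wells' mean plus 3 SD, cut at about 15% in these data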;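 further: 0% = cells with DMSO only and 100% = cells with inhibitor control FD; inhibitors lower well luminescence so higher value means more inhibition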
TTR act confirm: confirmation of human transthyretin transcription activators | shares compounds with TTR transcr act | SHSY5Y TTR promoter Gaussia luciferase, luminescence; 100% = purified Lucia enzyme wells, no cells | activation, % at 16.7 µM | 1,100 tested, under 10 active;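 active means mean activation above a set limit taken from the earlier primary screen, cut at about 11% in these data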;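 further: 0% = DMSO-treated cells and 100% = recombinant Lucia luciferase without cells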
* = called active by the depositor. The sample as a whole holds a higher share of hits than the screen did.

SMILES | TTR transcr act | others
COc1cc(OC)cc(C(=O)N2CCN(C3CCCCC3)CC2)c1 | 6
O=C(Nc1ccc(N2CCN(C(=O)c3ccc(Cl)cc3)CC2)cc1)c1ccc2c(c1)OCCO2 | -6
CC(C)Cn1c(=O)cc(N2CCN(c3cccc(C(F)(F)F)c3)CC2)[nH]c1=O | 2
Cc1ccc([C@H](C)NC(=O)C2=C(N)N(S(=O)(=O)c3ccc(C)cc3)C(C(=O)c3ccccc3)C2c2ccccc2Cl)cc1 (stereo not given in full) | 1
CCOC(=O)C1CCN(C(=O)C(C)(C)NC(=O)Nc2ccc(C(F)(F)F)cc2Cl)CC1 | 2
O=C(N/N=C/C=C/c1ccccc1)c1n[nH]c2c1CCC2 | 11* | HuH7 TTR inh=14;TTR act confirm=-1
COc1ccc(-n2c(N)c(C(=O)NCc3cccnc3)sc2=S)cc1 | 9.9* | HuH7 TTR inh=-24;TTR act confirm=0
COc1ccc(N(C(C)C(=O)NN=C2CCCCCCC2)S(C)(=O)=O)cc1 (stereo not given) | 15* | HuH7 TTR inh=-9;TTR act confirm=-1
Cc1nc(N2CCN(C(=O)C3CCCCC3)CC2)c2c3c(sc2n1)CCCC3 | -2
CCN(CC)CCCNC(=S)N(Cc1ccco1)Cc1cc2cc3c(cc2[nH]c1=O)OCCO3 | 1
O=C(Oc1ccc([N+](=O)[O-])cc1)O[C@H]1CC[C@@]23CCCN2C(=O)CCC[C@H]3C1 | -1
COc1ccc2c(c1)N=CN1CCc3c([nH]c4ccccc34)C3=NCC[C@@]321 | -1
O=C(OCC#CCSc1nnc(-c2ccc3ccccc3c2)o1)c1cccs1 | 1
C[C@H]1CN([C@@H](C)CO)C(=O)CCCn2cc(nn2)CO[C@@H]1CN(C)S(=O)(=O)c1cn(C)cn1 | 0
O=C(c1ccccc1)c1ccc(C(=O)N2CCOCC2)cc1 | 7
O=C(Nc1ccc2c(c1)OCO2)O[C@@H]1CC[C@@]23CCCN2C(=O)CCC[C@H]3C1 | 0
O=C(CN(Cc1ccc(Br)cc1)S(=O)(=O)c1ccccc1)NCc1ccccn1 | 22* | HuH7 TTR inh=-22;TTR act confirm=1
COC(=O)c1cnn(-c2ccc(Cl)cc2)c1/C=N/NC(=S)Nc1ccccc1 | -2
CCCCn1nc2cc(C(=O)N(CC)c3ccc(OC)cc3)ccc2c1OCC | 13* | HuH7 TTR inh=-7;TTR act confirm=0
O=C(NCc1cccc(C(F)(F)F)c1)O[C@H]1CC[C@@]23CCCN2C(=O)CCC[C@H]3C1 | 3
CCCC1CCC2(CC1)CCC2OC(=S)NCCc1ccc(Cl)cc1 (stereo not given) | -2
O=C1CCC[C@H]2C[C@H](NCc3ccc(Br)cc3)CC[C@]23CCCN13 | 0
CCOC(=O)[C@@H]1CSCCS(=O)(=O)N1C(=O)[C@H](C)NC(=O)OC(C)(C)C | 4
Cc1c(C(=O)N2CCN(S(=O)(=O)c3ccccc3)CC2)oc2ccc(Br)cc12 | 31* | HuH7 TTR inh=-19;TTR act confirm=0
COc1cccc(CSc2nc3ccccc3[nH]2)c1 | 0
SMILES | TTR transcr act | others
CNC(=O)c1sc(=S)n(-c2ccc(OC)cc2)c1N | 0
FC(F)(F)c1ccc2nc(CNc3nc(N4CCOCC4)nc4c3ncn4-c3ccsc3)[nH]c2c1 | 2
c1ccc(CCc2nc3ccccc3[nH]2)cc1 | 1
CCC(=O)Nc1cccc(-c2csc(-c3ccccc3)n2)c1 | -1
C[C@H]1[C@@H](NC(=O)c2cccc(C(F)(F)F)c2)CC[C@@]23CCCN2C(=O)CCC[C@@H]13 | 0
CCN(c1ccccc1)S(=O)(=O)c1ccc(C(=O)NCCc2ccc(S(N)(=O)=O)cc2)cc1 | -1
O=C(Nc1ccc2ncccc2c1)c1ccccc1Cl | 11* | HuH7 TTR inh=-7;TTR act confirm=-1
CCCC(C)C(=O)NC1CCCCN(Cc2ccccc2C)C1=O (stereo not given) | 2
O=C(CNC(=O)c1ccccc1)OC1CCCCC1 | 1
CCOC(=O)[C@]12CCCC=C1N(CCCOC)C(=O)[C@@H]2CC(=O)NCCc1ccccc1OC | 0
COc1cc(NC(=O)c2cc(C)on2)c(OC)cc1Cl | 0
CCC(c1nnc(SCC(=O)Nc2nnc(-c3ccccc3)o2)n1Cc1ccccc1)N(C)C (stereo not given) | 28*
CCN(CC)S(=O)(=O)c1ccc(NS(=O)(=O)c2ccc(OC)c([N+](=O)[O-])c2)cc1 | 1
Cc1ccc(-n2c(CNc3cccc(Cl)c3)n[nH]c2=S)cc1 | 2
C#CCOCCOCCOCCNc1nc(N2CCOCC2)nc(N2CCN(C(=O)[C@H](CCC(=O)O)n3cc(C(N)CC(C)C)nn3)CC2)n1 (stereo not given in full) | 0
Cc1cccc(NC(=O)CSc2c3c(nc4ccccc24)CCC3)n1 | 1
CCn1c2ccccc2c2cc(CN3CCN(S(=O)(=O)CC)CC3)ccc21 | 19* | HuH7 TTR inh=-9;TTR act confirm=1
CCCCCCCCN1C(=O)[C@@H](CC(=O)N2CCN(C(=O)C3CC3)CC2)C[C@@]2(C(=O)OC)C1=C[C@H](COCc1ccccc1)O[C@@H]2C | -1
COc1ccc2oc(=O)c(C(=O)Nc3ccccc3O)cc2c1 | -3
